Most compounds without a hit are left out; they make up all but 2.1% or so of the library.
PfHsp40 rescue = rescue of PfHsp40-mediated yeast toxicity | growth rescue, % at 12.5 µM | S. cerevisiae expressing PfHsp40, growth rescue, ATP luminescence | hit rate 0.68% among 340,000; in the data active = growth rescue above about 28%, passing the limit was not always enough;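 also: yeast W303a lacking pdr1 and pdr3 grown in galactose medium; growth measured after three days at 30 °C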
CCHF vOTU inh = blocks the CCHF virus ovarian tumor domain protease | CCHFV vOTU protease, Pep-AMC fluorescence | inhibition, % at 11.5 µM | hit rate 0.55% among 370,000; in the data active = inhibition above about 30%
PrP UTR inh = suppresses PrP 5' UTR mRNA reporter expression. cell-based PrP 5' UTR mRNA reporter, plate reader. inhibition, % (no concentration beside the values). hit rate 0.35% among 340,000; in the data active = inhibition above about 52%
RN4220 kill = S. aureus RN4220 growth inhibition. OD600, 16 h. inhibition, % (concentration not given with the values). hit rate 0.33% among 330,000. AID 1259311; in the data active = inhibition above about 85%
Sa ugtP lethal = compounds lethal to S. aureus RN4220 ugtP deletion mutant | OD600 growth, 16 h | growth inhibition, % (no concentration beside the values) | hit rate 0.54% among 330,000 | AID 1259309; in the data active = growth inhibition above about 68%
PrPC TRFRET = reduces human prion protein on the cell surface | P04156 | inhibition, % at 13.8 µM | hit rate 0.43% among 370,000 | AID 720596 | cell surface PrPC, TR-FRET read-out; in the data active = inhibition above about 24%
PrPC confirm = cell surface PrPC inhibition, TR-FRET confirmation; shares compounds with PrPC TRFRET; cell surface PrPC level; inhibition, % at 13.8 µM; hit rate 65% among 1,500; AID 743200; in the data active = inhibition above about 25%
LD9 cytotox = kills or reduces viability of LD9 cells in PrPc counter-screen; shares compounds with PrPC TRFRET; LD9 cells cytotoxicity, luminescence viability; inhibition, % at 13.8 µM; hit rate 29% among 1,500; AID 743201; in the data active = inhibition above about 9.5%
Numbers stand for hits; i = inactive; ? = inconclusive; nt = not tested or not shown.

SMILES | PfHsp40 rescue | CCHF vOTU inh | PrP UTR inh | RN4220 kill | Sa ugtP lethal | PrPC TRFRET | PrPC confirm | LD9 cytotox
O=c1[nH]ncc(NN=Cc2ccncc2)c1Cl | nt | nt | nt | i | i | nt | nt | nt
O=C(Nc1ccccc1)C1CC=CC2CCN(Cc3ccccc3)C(=O)C21 (stereo not drawn) | nt | nt | nt | i | i | nt | nt | nt
CCSc1nc(N)c2c3c(sc2n1)CCC3 | i | i | i | i | i | 25.0 | 39.1 | i
O=S(=O)(C=Cc1ccccc1)N1CCN(Cc2ccccc2)CC1 | nt | nt | nt | i | i | nt | nt | nt
CCC(=O)NC(c1ccc(C)cc1)c1ccc2cccnc2c1O (stereo not drawn) | ? | i | i | nt | nt | 29.8 | 31.4 | 27.8
CCC(=O)NC(c1ccc(Cl)cc1Cl)c1ccc2cccnc2c1O (stereo not drawn) | 122.3 | i | i | nt | nt | 28.5 | i | 24.8
CC(=O)NC(c1ccc(Cl)cc1)c1ccc2cccnc2c1O (stereo not drawn) | ? | i | i | i | i | 40.0 | 35.2 | 33.4
CCCCNC(=O)C[C@H]1C[C@@]2(C(=O)OC)C(=C[C@H](C(C)C)O[C@@H]2C2CC2)N(CCC2=CCCCC2)C1=O | nt | i | nt | nt | nt | i | nt | nt
Cc1ccc2c(c1)[C@H]1[C@H](CO2)[C@H](c2ccccc2)[C@]2(C)C(=O)Nc3cc(F)c(F)cc3C(=O)N12 | i | i | i | nt | nt | 29 | i | i
CC(C)(C)CN1C(N)=NCC1c1ccccc1 (stereo not drawn) | nt | nt | nt | i | i | nt | nt | nt
COc1cccc(NC(=O)CCSc2ccc3ccccc3n2)c1 | i | i | i | i | i | 67.7 | 84.2 | i
CC(=NNC(=O)C(=O)NN=C(C)c1ccccc1)c1ccccc1 | nt | nt | nt | i | i | nt | nt | nt
C=CCc1cccc(C=Nn2c(C)nnc2C)c1O | nt | nt | nt | i | i | nt | nt | nt
O=C(COc1ccccc1[N+](=O)[O-])Nc1cccnc1 | i | i | i | i | i | i | nt | nt
F[B-](F)(F)COCc1ccccc1C#Cc1ccccc1 | nt | i | nt | nt | nt | i | nt | nt
Cn1c(Cl)c(C=NOC(=O)c2cccc(Cl)c2)c2ccccc21 | nt | nt | nt | i | i | nt | nt | nt
Cc1ccc(NC(=O)CSc2ncnc3ccccc23)cc1S(=O)(=O)N1CCCCC1 | i | i | i | i | i | 47.6 | 76.0 | i
Cc1ccc2cc(C=NNc3nc4ccccc4[nH]3)c(Cl)nc2c1 | nt | nt | nt | i | i | nt | nt | nt
Cc1cccc2nc(-c3ccco3)c(Nc3ccccc3)n12 | i | i | i | i | i | i | nt | nt
Cc1cccc(C(C#N)c2nc3ccccc3nc2C(F)(F)F)c1 (stereo not drawn) | i | i | i | i | i | i | nt | nt
Cc1nn(-c2ccccc2)c(Cl)c1C=NNC(=O)CNC(=O)c1ccccc1Cl | nt | nt | nt | i | i | nt | nt | nt
CO[C@H]([C@H](C)/C=C/N(C)C=O)[C@@H](C)C(=O)CC[C@H](C)[C@H](O)[C@H](C)[C@H]1OC(=O)/C=C/C(C)=C/C[C@H](O)C[C@@H]2C=CC[C@@H](C[C@H](OC)C(C)(O)[C@@H](OC)C[C@@H](OC)[C@@H]1C)O2 (stereo partly drawn) | nt | nt | nt | nt | nt | 47.1 | 41.8 | 25.1
O=C(NN=Cc1c[nH]c2ccccc12)c1cccc(O)c1 | nt | nt | nt | i | i | nt | nt | nt
CCCCC(=O)NC(c1ccc(Cl)cc1Cl)c1ccc2cccnc2c1O (stereo not drawn) | i | i | i | nt | nt | i | nt | nt
O=C(NCc1nc2ccccc2[nH]1)C1=CC(C2CC2)CC(OCCCCO)O1 (stereo not drawn) | nt | nt | nt | i | i | nt | nt | nt
SMILES | PfHsp40 rescue | CCHF vOTU inh | PrP UTR inh | RN4220 kill | Sa ugtP lethal | PrPC TRFRET | PrPC confirm | LD9 cytotox
Cc1cc2cc(CNC(=S)NCc3ccccc3)ccc2n1C | i | i | i | i | i | 31.5 | 29.3 | i
COc1cccc(NC(=O)c2nc(S(C)(=O)=O)ncc2Cl)c1 | i | i | i | nt | nt | 82.6 | i | 93.6
Cc1ccc(NC(=O)CSc2ncnc3ccccc23)cc1S(=O)(=O)N1CCOCC1 | i | i | i | i | i | 61.1 | 55.3 | i
Cc1nc2ccccc2c2oc(C(=O)N3CCN(C4CCCCC4)CC3)cc12 | i | i | i | i | i | 26.4 | i | 14.7
CCc1ccc(NC(=O)C(C)Sc2nc(-c3ccco3)c(C#N)c(=O)[nH]2)cc1 (stereo not drawn) | i | i | i | i | i | 27.9 | i | i
COc1cc2c(cc1OC)/C(=C/C(C)=O)OC2 | nt | i | nt | nt | nt | i | nt | nt
CCCCCCCCn1c2c(c(=N)c3ccccc31)CCC2 | i | i | i | 98.0 | 98.1 | 28.7 | 44.3 | 38.2
Cc1ccc(S(=O)(=O)N2C(c3cccc(Cl)c3)CC=C(C(=O)O)C2c2ccc(Cl)cc2)cc1 (stereo not drawn) | nt | nt | nt | i | i | nt | nt | nt
Cc1cc(C)c(O)c(C(=O)CC2CC(=O)NC(=O)C2)c1 | nt | i | nt | nt | nt | 71.1 | 66.0 | 34.4
CCN1CC2C3C(=O)N(Cc4ccccc4)C(=O)C3[C@](CC)(C1=O)N2C(=O)c1ccccc1 (stereo partly drawn) | nt | nt | nt | i | i | nt | nt | nt
COc1cc2c(cc1O)C1Cc3cc(OC)c(OC)cc3C(C2)N1C (stereo not drawn) | nt | nt | nt | i | i | nt | nt | nt
N=C1C(c2ccccc2)=C(O)CN1c1ccccc1 | i | i | i | i | i | 28.9 | i | i
OC[C@@H]1CN(Cc2ccc(Cl)cc2)C[C@H](n2cnc3c(NC4CCC4)ncnc32)O1 | nt | i | nt | nt | nt | 26.1 | i | i
Cc1ccc(NS(=O)(=O)c2ccc(Cl)c(C(=O)Nc3ccccc3-c3nc4ccccc4[nH]3)c2)cc1C | i | i | i | i | i | 25.6 | i | i
Cc1cc2cc(CNC(=O)C(C)Oc3ccccc3)ccc2n1C (stereo not drawn) | i | i | i | nt | nt | 36.0 | i | i
CO[C@H]([C@H](C)/C=C/N(C)C=O)[C@@H](C)C(O)CC[C@H](C)[C@H](O)[C@H](C)[C@H]1OC(=O)/C=C/C(C)=C/C[C@H](O)C[C@@H]2C=CC[C@@H](C[C@H](OC)[C@@]3(CO3)[C@@H](OC)C[C@@H](OC)[C@@H]1C)O2 (stereo partly drawn) | nt | nt | nt | nt | nt | 26.5 | i | 24.5
CN1C(=O)C(C)(C)c2cc(S(=O)(=O)N3CCCC(C(=O)NCc4ccc(Cl)cc4)C3)ccc21 (stereo not drawn) | i | i | i | i | i | 41.3 | 45.4 | i
CCOC(=O)C1=C(CNCCc2ccc(Cl)cc2)NC(=O)NC1c1cccc([N+](=O)[O-])c1 (stereo not drawn) | i | i | i | i | i | i | nt | nt
CC(C)c1ccc(/C=C(\c2nc3ccccc3[nH]2)S(=O)(=O)c2ccccc2)cc1 | i | i | i | i | i | 43 | 44 | i
C/C(C=NNc1ncc(C)c(=O)[nH]1)=C\c1ccccc1 | nt | nt | nt | i | i | nt | nt | nt
CCOc1ccc(-c2cc(C)[n+](CCO)c(-c3ccc(OCC)cc3)c2)cc1 | i | i | i | i | i | i | nt | nt
N#CCCSc1ncnc2c1oc1ccccc12 | i | i | i | i | i | 55.2 | 46.9 | i
NC(=O)C1=C[C@@H](c2coc3ccccc3c2=O)C[C@@H](OCCCCO)O1 | i | i | i | nt | nt | 27.1 | 31.5 | i

Bioassay records as filed in PubChem.
